According to PubChem BioAssay:
The source made the active and inactive calls.

What was measured:
[1] = test system: PRMT1 (protein arginine N-methyltransferase 1); experiment: PRMT1 binders on small-molecule microarrays, primary screen, biochemical, small-molecule microarray, 635 nm fluorescence (AID 1088); details: small-molecule microarray binding, higher = more signal;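 note: binding of Prmt1 protein to compounds spotted on small-molecule microarray slides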
[2] = yeast growth modulation, basal conditions, primary screen, YJM789 clinical isolate, OD600, 24 h (AID 1089);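 note: growth of clinical yeast isolate S. cerevisiae YJM 789 seeded 1000 cells per well; test concentration not given here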; details: S. cerevisiae YJM789 growth, higher = more signal, called active from +8 up or from −8 down
[3] = fission yeast growth modulation, primary screen, strain 972, OD600, 24 h, no modulator (AID 1090);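 note: basal condition with compound alone and no growth modifier present; test concentration not given here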; details: S. pombe 972 growth, higher = more signal, called active from +8 up or from −8 down
[4] = S. cerevisiae growth modulation with rapamycin, primary screen, strain BY4716, OD600, 96 h (AID 1091); details: higher = more signal, called active from +8 up or from −8 down; note: test concentration not given here
[5] = molecular target: Torsin-1A-interacting protein 2 (Homo sapiens) (UniProt Q8NFQ8); experiment: LULL1 binders on small-molecule microarray, primary screen, cell lysate, human LULL1 lysate, 635/667 nm fluorescence (AID 1092); details: hLULL1 lysate binding, 635 nm fluorescence, higher = more signal;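 note: probe is lysate of COS7 cells overexpressing human LULL1; score merges per-feature 667 nm fluorescence with signal-to-noise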
Torsin-1A-interacting protein 2 (Homo sapiens), sequence (Q8NFQ8 whole entry, looked up): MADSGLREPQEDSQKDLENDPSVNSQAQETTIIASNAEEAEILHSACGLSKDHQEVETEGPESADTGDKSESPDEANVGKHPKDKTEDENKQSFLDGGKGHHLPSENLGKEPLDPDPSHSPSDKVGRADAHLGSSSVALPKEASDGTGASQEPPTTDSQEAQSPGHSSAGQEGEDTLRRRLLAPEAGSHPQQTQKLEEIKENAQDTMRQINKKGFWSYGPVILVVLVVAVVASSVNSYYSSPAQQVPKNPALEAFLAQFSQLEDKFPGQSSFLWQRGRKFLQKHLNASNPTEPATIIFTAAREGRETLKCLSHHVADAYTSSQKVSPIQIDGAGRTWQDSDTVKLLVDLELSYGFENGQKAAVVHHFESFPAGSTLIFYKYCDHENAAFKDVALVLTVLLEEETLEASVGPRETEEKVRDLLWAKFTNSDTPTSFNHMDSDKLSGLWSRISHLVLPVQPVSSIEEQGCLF

[6] = E. coli growth modulation, two-sided OD650, primary screen, E. coli filamentation project, strain DRC41, 24 h (AID 1093); details: OD650, 24 h, higher = more signal, called active from +8 up or from −8 down;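 note: MC1000 strain lacking acrAB efflux and sulA so SOS filamentation is blocked; test concentration not given here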
[7] = small-molecule microarray binders of probe aLefty2, primary screen, biochemical, biotinylated probe, 635/667 nm fluorescence (AID 1094); details: higher = more signal;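 note: score merges spot fluorescence near 667 nm with spot signal-to-noise ratio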
[8] = test system: Noggin (protein binding on small-molecule microarray); experiment: Noggin binders on small-molecule microarray, primary screen, biochemical, 635/667 nm fluorescence (AID 1095); details: 635 nm fluorescence, higher = more signal;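 note: score merges 667 nm feature fluorescence with signal to noise over triplicate slides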
[9] = molecular target: Neurogenic locus notch homolog protein 3 (Homo sapiens) (UniProt Q9UM47); experiment: NOTCH3 binders on small-molecule microarray, primary screen, biochemical, 635/667 nm fluorescence (AID 1096); details: NOTCH3 binding, 635 nm fluorescence, higher = more signal
Neurogenic locus notch homolog protein 3 (Homo sapiens), sequence (Q9UM47 whole entry, looked up): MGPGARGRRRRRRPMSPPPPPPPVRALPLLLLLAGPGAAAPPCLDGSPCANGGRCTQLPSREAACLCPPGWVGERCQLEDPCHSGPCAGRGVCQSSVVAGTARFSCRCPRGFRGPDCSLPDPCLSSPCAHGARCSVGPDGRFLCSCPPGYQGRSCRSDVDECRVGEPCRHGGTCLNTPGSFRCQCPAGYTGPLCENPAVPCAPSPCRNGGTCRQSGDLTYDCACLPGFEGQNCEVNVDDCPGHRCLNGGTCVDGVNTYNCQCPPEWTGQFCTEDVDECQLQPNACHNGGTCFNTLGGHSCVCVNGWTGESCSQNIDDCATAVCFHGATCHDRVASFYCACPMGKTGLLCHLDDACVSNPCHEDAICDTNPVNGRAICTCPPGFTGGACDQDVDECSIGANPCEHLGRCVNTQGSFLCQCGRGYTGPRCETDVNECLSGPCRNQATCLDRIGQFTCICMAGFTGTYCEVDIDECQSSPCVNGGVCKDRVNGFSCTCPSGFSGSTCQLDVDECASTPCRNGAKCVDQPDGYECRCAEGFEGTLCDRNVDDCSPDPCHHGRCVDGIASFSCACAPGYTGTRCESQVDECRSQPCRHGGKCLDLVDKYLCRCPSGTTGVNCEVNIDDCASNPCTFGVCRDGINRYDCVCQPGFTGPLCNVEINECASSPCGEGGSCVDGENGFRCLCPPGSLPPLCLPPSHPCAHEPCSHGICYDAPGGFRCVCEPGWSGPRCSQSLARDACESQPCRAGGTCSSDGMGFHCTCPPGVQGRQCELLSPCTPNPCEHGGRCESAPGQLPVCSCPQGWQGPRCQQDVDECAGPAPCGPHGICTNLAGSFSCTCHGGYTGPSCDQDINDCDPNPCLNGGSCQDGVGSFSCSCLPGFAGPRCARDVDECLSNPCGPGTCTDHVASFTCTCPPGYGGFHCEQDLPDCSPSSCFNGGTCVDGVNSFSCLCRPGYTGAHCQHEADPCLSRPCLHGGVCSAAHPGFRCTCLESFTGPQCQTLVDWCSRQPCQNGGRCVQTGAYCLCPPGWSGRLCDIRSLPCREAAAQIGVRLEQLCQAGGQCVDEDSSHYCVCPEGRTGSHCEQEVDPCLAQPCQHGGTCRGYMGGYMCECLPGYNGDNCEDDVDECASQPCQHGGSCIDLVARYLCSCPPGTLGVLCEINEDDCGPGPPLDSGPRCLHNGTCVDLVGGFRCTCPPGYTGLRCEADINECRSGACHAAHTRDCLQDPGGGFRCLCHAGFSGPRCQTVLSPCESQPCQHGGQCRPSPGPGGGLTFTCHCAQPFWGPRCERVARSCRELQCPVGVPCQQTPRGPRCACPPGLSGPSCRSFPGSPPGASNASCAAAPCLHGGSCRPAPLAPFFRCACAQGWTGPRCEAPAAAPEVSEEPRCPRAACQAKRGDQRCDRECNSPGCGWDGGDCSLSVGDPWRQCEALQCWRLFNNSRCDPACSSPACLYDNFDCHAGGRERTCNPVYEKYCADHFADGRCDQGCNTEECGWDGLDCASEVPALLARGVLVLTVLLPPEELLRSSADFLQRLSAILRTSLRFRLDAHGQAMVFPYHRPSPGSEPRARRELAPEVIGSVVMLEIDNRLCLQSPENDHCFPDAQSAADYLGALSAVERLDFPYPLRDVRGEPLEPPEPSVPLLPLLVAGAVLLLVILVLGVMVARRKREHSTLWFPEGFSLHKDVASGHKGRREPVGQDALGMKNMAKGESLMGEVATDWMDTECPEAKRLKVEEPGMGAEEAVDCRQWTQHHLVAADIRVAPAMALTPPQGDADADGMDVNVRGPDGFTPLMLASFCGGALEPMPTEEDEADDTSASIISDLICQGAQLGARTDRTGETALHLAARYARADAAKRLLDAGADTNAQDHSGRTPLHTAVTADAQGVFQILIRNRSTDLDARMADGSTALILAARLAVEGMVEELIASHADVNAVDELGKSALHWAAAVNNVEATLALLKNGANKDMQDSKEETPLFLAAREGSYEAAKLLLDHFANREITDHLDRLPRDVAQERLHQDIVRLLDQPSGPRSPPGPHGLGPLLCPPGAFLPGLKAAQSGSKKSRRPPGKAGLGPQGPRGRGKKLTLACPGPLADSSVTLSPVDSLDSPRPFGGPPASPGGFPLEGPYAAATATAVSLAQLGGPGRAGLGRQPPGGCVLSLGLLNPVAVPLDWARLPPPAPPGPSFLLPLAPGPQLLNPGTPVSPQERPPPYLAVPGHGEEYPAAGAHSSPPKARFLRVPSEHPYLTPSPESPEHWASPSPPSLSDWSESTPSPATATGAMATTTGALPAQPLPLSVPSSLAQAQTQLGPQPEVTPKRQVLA

[10] = small-molecule microarray binders of probe aEGFR, primary screen, biochemical, biotinylated probe, 635/667 nm fluorescence (AID 1097); details: higher = more signal;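 note: probe is a biotinylated anti-EGFR antibody binding compounds printed on slides; score combines fluorescence near 667 nm and signal to noise of each spot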
[11] = test system: Plasmodium falciparum Sir2 (PF13_0152, Sir2A); experiment: pfSir2 binders on small-molecule microarrays, primary screen, biochemical, small-molecule microarray, 635 nm fluorescence (AID 1098); details: small-molecule microarray binding, fluorescence 635 nm; higher = more signal;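 note: score merges spot fluorescence intensity with its signal-to-noise ratio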
[12] = small-molecule microarray binders of probe aDKK1, primary screen, biochemical, biotinylated probe, 635/667 nm fluorescence (AID 1099); details: higher = more signal;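 note: score merges 667nm spot fluorescence with signal to noise across triplicate slides; reference of the scale not given here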
[13] = small-molecule microarray binders of probe aCHRDL2, primary screen, biochemical, biotinylated probe, 635/667 nm fluorescence (AID 1100); details: higher = more signal
[14] = splicing luciferase reporter signal modulators, primary screen, spliceosome inhibition project, cell-based, HEK293, splice +/- reporter (AID 1101); details: luminescence, 24 h, higher = more signal, called active from +8 up or from −8 down;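 note: HEK293 cells carrying a splicing-competent luciferase reporter gene; test concentration not given here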
[15] = molecular target: Fibroblast growth factor 10 (Homo sapiens) (UniProt O15520); experiment: FGF10 binders on small-molecule microarrays, primary screen, biochemical, small-molecule microarray, 635 nm fluorescence (AID 1102); details: FGF10 binding, fluorescence 635 nm, higher = more signal
Fibroblast growth factor 10 (Homo sapiens), sequence (O15520 whole entry, looked up): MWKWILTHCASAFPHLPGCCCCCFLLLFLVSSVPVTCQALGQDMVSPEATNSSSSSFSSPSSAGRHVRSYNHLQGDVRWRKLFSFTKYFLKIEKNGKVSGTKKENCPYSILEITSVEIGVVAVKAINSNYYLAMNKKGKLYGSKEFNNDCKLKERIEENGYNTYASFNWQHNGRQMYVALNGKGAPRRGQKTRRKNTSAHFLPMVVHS

[16] = test system: glycogen synthase kinase-3 (GSK3A per assay name; protocol says GSK3B); experiment: GSK3 binders on small-molecule microarrays, primary screen, biochemical, small-molecule microarray, 635 nm fluorescence, GSK3A (AID 1103); details: small-molecule microarray binding, fluorescence 635 nm; higher = more signal; note: the record names both GSK3A and GSK3B
[17] = molecular target: Epidermal growth factor receptor (Homo sapiens) (UniProt P00533); experiment: EGFR binders on small-molecule microarrays, primary screen, biochemical, small-molecule microarray, 635 nm fluorescence (AID 1104); details: EGFR binding, higher = more signal;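 note: score merges 667 nm emission intensity with spot signal to noise over triplicate slides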
Epidermal growth factor receptor (Homo sapiens), sequence (P00533 whole entry, looked up): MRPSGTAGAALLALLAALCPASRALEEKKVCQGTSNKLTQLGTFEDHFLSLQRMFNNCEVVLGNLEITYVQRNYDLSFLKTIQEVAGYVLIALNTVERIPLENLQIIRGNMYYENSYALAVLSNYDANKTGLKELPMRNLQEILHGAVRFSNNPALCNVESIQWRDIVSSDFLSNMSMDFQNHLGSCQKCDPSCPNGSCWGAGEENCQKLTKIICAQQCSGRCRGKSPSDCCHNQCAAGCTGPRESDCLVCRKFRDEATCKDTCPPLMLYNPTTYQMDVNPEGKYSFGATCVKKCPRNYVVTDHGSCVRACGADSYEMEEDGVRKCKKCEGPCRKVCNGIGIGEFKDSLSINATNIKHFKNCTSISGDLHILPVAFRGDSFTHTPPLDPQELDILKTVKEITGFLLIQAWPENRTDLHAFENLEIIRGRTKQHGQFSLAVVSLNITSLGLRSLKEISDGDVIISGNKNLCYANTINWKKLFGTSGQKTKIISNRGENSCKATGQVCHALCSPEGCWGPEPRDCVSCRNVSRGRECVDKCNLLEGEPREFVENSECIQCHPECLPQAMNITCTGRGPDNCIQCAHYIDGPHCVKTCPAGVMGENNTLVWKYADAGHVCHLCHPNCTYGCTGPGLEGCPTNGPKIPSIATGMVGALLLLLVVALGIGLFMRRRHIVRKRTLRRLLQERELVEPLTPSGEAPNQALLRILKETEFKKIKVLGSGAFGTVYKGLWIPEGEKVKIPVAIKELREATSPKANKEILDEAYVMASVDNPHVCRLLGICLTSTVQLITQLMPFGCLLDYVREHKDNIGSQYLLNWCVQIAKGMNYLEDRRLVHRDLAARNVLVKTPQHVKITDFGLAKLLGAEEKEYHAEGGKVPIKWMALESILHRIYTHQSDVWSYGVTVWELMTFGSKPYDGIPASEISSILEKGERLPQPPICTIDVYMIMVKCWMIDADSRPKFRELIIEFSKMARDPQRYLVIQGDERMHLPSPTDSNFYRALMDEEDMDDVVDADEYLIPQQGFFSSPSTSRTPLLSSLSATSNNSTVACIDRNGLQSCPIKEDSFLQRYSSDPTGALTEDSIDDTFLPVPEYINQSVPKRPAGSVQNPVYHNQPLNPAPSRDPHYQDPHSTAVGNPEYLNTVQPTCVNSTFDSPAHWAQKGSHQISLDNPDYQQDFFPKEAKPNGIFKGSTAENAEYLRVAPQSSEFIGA

[18] = molecular target: Follistatin-related protein 3 (Homo sapiens) (UniProt O95633); experiment: FSTL3 binders on small-molecule microarrays, primary screen, biochemical, small-molecule microarray, 635 nm fluorescence (AID 1105); details: FSTL3 binding, higher = more signal;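 note: score merges emission near 667 nm and signal to noise per printed spot across three slides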
Follistatin-related protein 3 (Homo sapiens), sequence (O95633 whole entry, looked up): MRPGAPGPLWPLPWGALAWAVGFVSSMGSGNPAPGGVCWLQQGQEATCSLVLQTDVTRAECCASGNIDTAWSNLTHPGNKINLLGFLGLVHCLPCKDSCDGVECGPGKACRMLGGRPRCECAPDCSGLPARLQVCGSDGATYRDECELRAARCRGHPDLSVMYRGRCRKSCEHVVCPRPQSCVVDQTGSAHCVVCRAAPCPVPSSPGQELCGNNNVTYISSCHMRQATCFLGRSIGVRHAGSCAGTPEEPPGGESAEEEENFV

[19] = molecular target: Dickkopf-related protein 1 (Homo sapiens) (UniProt O94907); experiment: DKK1 binders on small-molecule microarrays, primary screen, biochemical, small-molecule microarray, 635 nm fluorescence scan (AID 1106); details: DKK1 binding, higher = more signal;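 note: score merges emission near 667 nm with signal to noise over three replicate slides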
Dickkopf-related protein 1 (Homo sapiens), sequence (O94907 whole entry, looked up): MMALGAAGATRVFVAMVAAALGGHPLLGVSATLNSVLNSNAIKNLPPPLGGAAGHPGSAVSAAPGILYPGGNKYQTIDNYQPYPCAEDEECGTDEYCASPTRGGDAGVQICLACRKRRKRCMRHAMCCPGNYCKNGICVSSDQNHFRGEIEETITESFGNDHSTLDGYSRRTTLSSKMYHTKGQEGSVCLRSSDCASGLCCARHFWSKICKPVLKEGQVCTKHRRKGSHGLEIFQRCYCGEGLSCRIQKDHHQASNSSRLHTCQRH

[20] = test system: Inhibin beta A chain (activin A); experiment: INHBA (activin A) binders on microarrays, primary screen, biochemical, small-molecule microarray, 635 nm fluorescence scan (AID 1107); details: small-molecule microarray binding, higher = more signal;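 note: mouse activin A protein probed at 4.33 µg/mL on printed slides; score merges bound-protein fluorescence near 667 nm with spot signal-to-noise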

## Cc1ccc(S[C@]2(C(=O)O)CC(=O)N(C3Cc4ccccc4C3)[C@@H]2c2ccc(CO)cc2)cc1
[1]
  composite z-score: 1.04
[2]
  z-score: 0.137 (inactive)
[3]
  z-score: -1.36 (inactive)
[4]
  z-score: 0.448 (inactive)
[5]
  composite z-score: 2.98
[6]
  z-score: 0.618 (inactive)
[7]
  composite z-score: 0.126
[8]
  composite z-score: -0.98
[9]
  composite z-score: -0.472
[10]
  composite z-score: -0.185
[11]
  composite z-score: 1.02
[12]
  composite z-score: 0.526
[13]
  composite z-score: 1.08
[14]
  z-score: 0.2 (inactive)
[15]
  composite z-score: 0.0926
[16]
  composite z-score: -0.775
[17]
  composite z-score: -0.846
[18]
  composite z-score: -0.946
[19]
  composite z-score: -1.69
[20]
  composite z-score: 1.19

## CC(C)C(CO)N1C(=O)[C@@H]2C3C(=O)OCCC/C=C\[C@H]3OC23C=CCN(C(C)(C)C)C(=O)[C@@H]13 (stereo not given in full)
[1]
  composite z-score: -0.429
[2]
  z-score: 0.465 (inactive)
[3]
  z-score: -0.415 (inactive)
[4]
  z-score: 0.0032 (inactive)
[5]
  composite z-score: 0.895
[6]
  z-score: -0.787 (inactive)
[7]
  composite z-score: -0.259
[8]
  composite z-score: -0.733
[9]
  composite z-score: -0.354
[10]
  composite z-score: -0.259
[11]
  composite z-score: 1.2
[12]
  composite z-score: -0.456
[13]
  composite z-score: -0.384
[14]
  z-score: 0.476 (inactive)
[15]
  composite z-score: -0.598
[16]
  composite z-score: 0.0664
[17]
  composite z-score: -0.44
[18]
  composite z-score: -0.504
[19]
  composite z-score: -0.268
[20]
  composite z-score: 1.05

## CCOC(=O)C1=CC[C@@H](c2cccc(Cl)c2)N(S(=O)(=O)c2ccc(C)cc2)C1
[1]
  composite z-score: 0.335
[2]
  z-score: -1.89 (inactive)
[3]
  z-score: -0.0856 (inactive)
[4]
  z-score: 0.311 (inactive)
[5]
  composite z-score: 2.54
[6]
  z-score: -0.363 (inactive)
[7]
  composite z-score: 0.0771
[8]
  composite z-score: 0.0745
[9]
  composite z-score: 0.126
[10]
  composite z-score: -0.0803
[11]
  composite z-score: 0.925
[12]
  composite z-score: 0.419
[13]
  composite z-score: 0.877
[14]
  z-score: -2.03 (inactive)
[15]
  composite z-score: 0.674
[16]
  composite z-score: 0.0076
[17]
  composite z-score: 0.101
[18]
  composite z-score: -0.0034
[19]
  composite z-score: 0.0677
[20]
  composite z-score: 0.539
